Compounds with a hit are over-represented: about 12% of the library has one in this group of screens.
NS1 function inh: inhibitors of influenza NS1 protein function; hit rate 0.4% among 270,000; AID 2326; Potency, µM (doses to about 46.1 µM), without a hit: at the top dose activity, positive = more growth; note: potency is the fitted concentration of half-maximal effect; actives are rising curves; nearly all actives have a fitted effect of over 50% in size
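A cell-based growth assay was used: compounds that relieve NS1-induced slow growth of budding yeast raise OD600. Assay medium was yeast nitrogen base with ammonium sulphate and -URA supplement, pH 6.0, with 2% galactose.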
SARS PLP yeast: SARS-CoV PLP inhibition in yeast; hit rate 0.19% among 330,000; S. cerevisiae expressing SARS-CoV PLpro, growth rescue; Potency, µM (doses to about 32.9 µM), inactives show at the highest dose activity, positive = growth rescue, usual class: activators; note: potency is the fitted concentration of half-maximal effect; 0% is about no effect; nearly all actives have a fitted effect of over 55% in size
CHX counter: counter-screen hit for Shiga toxin inhibitors, cycloheximide. cell reporter, cycloheximide protein synthesis inhibition counterscreen. max response, %. hit rate 12% among 300,000. AID 2314; in the data active = max response mostly above about 13%, no sharp cut-off; inactive = mostly below about 14%; note: read at 38.3 µM for the half of the compounds with a filed dose; 0% is about no effect
Shiga toxin inh: Shiga toxin inhibition; Vero cells, Shiga toxin protein synthesis inhibition reporter; inhibition, % at 38.7 µM; hit rate 9.2% among 290,000; AID 2315; in the data active = inhibition mostly above about 28%, no sharp cut-off; inactive = mostly below about 43%; note: 0% is about no effect
An asterisk follows results filed as active; ? = inconclusive; . = no result shown. Unless noted, calls come from the whole dose curve.

SMILES	NS1 function inh	SARS PLP yeast	CHX counter	Shiga toxin inh
COc1ccc(CCN(Cc2cc3cccc(C)c3[nH]c2=O)C(=O)NC2CCCCC2)cc1OC	1%	12%	-5	12
N#Cc1cnc(Nc2ccc(F)cc2)nc1N	-3%	-3%	24*	33
CC(C)(C)c1ccc(C(=O)NCC(=O)N/N=C/c2ccccc2OCC(=O)O)cc1	2%	-1%	-5	23
C/C(CC(=O)Nc1ccc(Cl)cc1C(F)(F)F)=N\NC(N)=S	-4%	6%	11	10
CC(C(=O)O)c1ccc(N2Cc3ccccc3C2=O)cc1 (centres undefined)	-5%	-5%	45	72*
CCOC(=O)c1[nH]c2ccccc2c1NC(=S)Nc1cccc(C)c1C	8%	-4%	29*	33
O=C(CNS(=O)(=O)c1ccc(F)c(Cl)c1)N1CCCC1	-11%	1%	1	.
COc1ccccc1OCc1ccc(C(=O)N2CCCCC2)o1	0%	1%	13*	26
O=C(Nc1cccc2ccccc12)c1ccc([N+](=O)[O-])o1	-142%	-31%	31*	31*
COc1ccc(C(=O)COC(=O)c2ccc(NC(=O)c3ccccc3)cc2)cc1	-5%	2%	1	3
Nc1nc(-c2ccccc2)c(CC(=O)O)s1	3%	.	.	.
NC(N)=Nc1nc2cc([N+](=O)[O-])ccc2o1	3%	-2%	15*	27
O=C(CSCc1ccc(Cl)cc1)Nc1ccc(Br)cc1C(=O)O	0%	-2%	-3	-7
CC(C)NCc1cccc([N+](=O)[O-])c1	15%	13%	-4	-8
COc1ccccc1C(=O)NC(=S)Nc1ccccc1N1CCCC1	20%	-3%	28*	31
CCOC(=O)c1cnc(-c2ccccc2)nc1C(F)(F)F	.	-1%	52*	74*
Cc1c(NC(=O)c2cccc(NS(C)(=O)=O)c2)c(=O)n(-c2ccccc2)n1C	3%	2%	-1	14
O=C(Nc1ccc2ccccc2n1)c1ccccc1	-7%	-2%	49*	66*
O=C(/C=C/Nc1ccc(F)cc1Br)c1ccccc1	9%	-1%	39*	40*
COc1cccc(-c2nc(-c3ccc(NC(=O)c4ccncc4)cc3)no2)c1	-12%	2%	-1	51
Cn1cc2cccc([N+](=O)[O-])c2n1	.	0%	-6	-7
O=C(O)c1ccc(Nc2nc(-c3cc4ccccc4oc3=O)cs2)cc1O	.	1%	14	20
O=C(COc1ccccc1Cl)NC1CC1	5%	0%	12	92*
Cc1cc[n+](CC(=O)Nc2cc(C(F)(F)F)ccc2Cl)cc1	1%	4%	2	5
CCOc1ccc(S(=O)(=O)N2CCC(C(=O)OC(C)C(=O)NC3CCCCC3C)CC2)cc1 (centres undefined)	.	3%	.	.
SMILES	NS1 function inh	SARS PLP yeast	CHX counter	Shiga toxin inh
Cc1nc(NC(=O)c2csc3ccccc23)sc1C	-2%	-5%	39*	123*
Cc1nc(SCCC(=O)O)c2cc(-c3ccccc3)sc2n1	-43%	-2%	-7	-11
CC(C)(O)C(=O)N/N=C\c1ccc(OC/C=C/c2ccccc2)cc1	-19%	-2%	32*	45
CC(C)(C)c1cc[n+](/C(C(=S)Nc2ccccc2F)=C(/[O-])c2ccc3c(c2)OCCO3)cc1	11%	2%	23*	50
O=C(Nc1ccc2c(c1)CCC2)c1ccccc1F	-3%	-38%	63*	97*
CCOC(=O)C(NC(=O)CC)(Nc1ccccc1OC)C(F)(F)F (centres undefined)	-55%	14%	17*	-3
Oc1ccc(N2CCN(C(=S)NCCc3ccccc3)CC2)cc1	-117%	-26%	24*	9
O=C1c2ccccc2C(Nc2ccc(-c3nc4ccccc4[nH]3)cc2)N1Cc1ccco1 (centres undefined)	?	-6%	17*	89*
CCCCCOc1ccc(CSc2ncn[nH]2)cc1	-19%	-44%	39*	72*
O=[N+]([O-])c1ccc(CSCc2ccc(Cl)cc2)cc1	-9%	.	.	.
COc1ccc(/C=C/c2nc3ccccc3n2C)cc1	.	-22%	-22	-37
Cc1c(NC(=O)c2cccs2)cccc1[N+](=O)[O-]	-3%	-1%	3	-4
CCn1nnnc1SCC(=O)N1CCCCC1	.	-6%	.	.
CC1CCc2nc3ccc(S(=O)(=O)N4CCC(C(=O)NC(C)c5ccccc5)CC4)cc3c(C(=O)O)c2C1 (centres undefined)	19%	-3%	-2	-5
COc1ccc(NC(=O)NCc2ccncc2)cc1	4%	1%	-1	-22
O=C(Cn1nc(C(F)(F)F)c2c1CCCC2)Nc1ccc2c(c1)OCO2	-11%	-6%	1	-5
NC(=O)Nc1n[nH]c(-c2ccccc2)n1	0%	2%	6	24
Nc1ccc(-c2cnc[nH]2)cc1[N+](=O)[O-]	5%	1%	12*	26
CC(=O)Nc1ccc(S(=O)(=O)N[C@@H](C)C(=O)OCc2ccc(Cl)cc2)cc1	-6%	-7%	1	-13
CC(C)(C)c1ccc(C(=O)NC(=S)NCc2ccco2)cc1	-38%	2%	24*	71
Cc1noc(C(=O)Nc2ccc(F)c(Cl)c2)c1Cl	-2%	4%	29*	30*
CC(O)[C@@H](C(=O)N1CCNCC1)n1cc(CCCCN)nn1 (some centres undefined)	4%	0%	-2	-18
O=[N+]([O-])c1ccc2nc(NS(=O)(=O)c3ccc(Cl)cc3)sc2c1	?	-1%	7	-12
CN(C)CCCNc1nc(-c2ccc(Cl)cc2)nc2ccccc12	29%	4%	1	-2
CCSc1nnc(-c2ccccc2N=Cc2c(C)[nH]n(-c3ccccc3)c2=O)c(=O)[nH]1	12%	7%	13*	17
SMILES	NS1 function inh	SARS PLP yeast	CHX counter	Shiga toxin inh
C/C=C/C(=O)N[C@@H]1c2ccccc2CC[C@@H]1OCc1ccccc1	.	-14%	.	.
CCC(=O)NNC(=O)Cc1c(C)n(C(=O)c2ccc(Cl)cc2)c2ccc(OC)cc12	-6%	1%	-4	-5
C=C1CCN(C(CC(C)C)C(=O)Nc2ccc(OC)cc2)S(=O)(=O)c2ccccc21 (centres undefined)	.	.	5	19
CNC(=O)c1c(NC(=O)c2cccc(C)c2)sc2c1CCC2	0%	-8%	32*	71*
O=C(CCN1C(=O)C2C3C=CC(C3)C2C1=O)NCCc1ccccc1Cl (centres undefined)	-10%	?	14*	28*
CCN(CC)C(=O)C(=O)N/N=C/c1ccc(C(=O)OC)cc1	-5%	10%	-1	-3
Cc1ccc(C)c(OCCn2nnc3ccccc32)c1	-34%	3%	33*	34*
